# Laboratory results from PubChem BioAssay (NCATS).
# Records with an inconclusive call do not appear. Where a call stands in place of a potency, no number is given. Calls of active or inactive are those of the source. The call rests on the fitted dose curve; in most records, active means well fitted activation curve with a large enough effect in the repeat runs; inconclusive means weak or mixed curves; inactive means flat fitted curve, though single readings scatter.
# Test: qHTS assay for small molecule agonists of the antioxidant response element (ARE) signaling pathway measured by Nrf2-dependant transcriptional activity (AID 720636)
# Conditions: ARE-luc HepG2, Nrf2 luciferase reporter, 16 h; series mostly up to 92.4 µM
# From the text: National Center for Advancing Translational Sciences [NCATS] NIH Chemical Genomics Center [NCGC] U.S. Environmental Protection Agency [EPA] National Institutes of Environmental Health Sciences [NIEHS] National Toxicology Program [NTP] Assay Overview: The antioxidant response element (ARE) signaling pathway plays an important role in the cellular anti-oxidant defense. Exposure to stressors which are exogenous like ionizing radiations, chemicals, U-V light, and endogenous like cell signaling, metabolic processes or inflammation, reactive oxygen species (ROS), can induce oxidative stress in the cells. Oxidative stress has been implicated in the pathogenesis of a variety of diseases ranging from cancer to neurodegeneration. ARE-luc HepG2 cell line (Simmons et al., Current Chemical Genomics, 5:1-12, 2011) has been used for identifying the chemicals that induce oxidative stress. The cell line has an Nrf2-responsive luciferase reporter gene that has been engineered to measure Nrf2-dependant transcriptional activity.
# Assay Protocol Summary: For measuring ARE induction; 2,000 ARE-luc HepG2 cells in 5 uL of assay medium containing 1% dialyzed FBS per well were dispensed into white wall/solid bottom 1536-well plates using a Flying Reagent Dispenser (FRD) (Aurora Discovery). The assay plates were incubated for 6 hr at 37 C to allow cell attachment to the well bottom, followed by the transfer of 23 nL compound or DMSO vehicle by a pin tool (Kalypsys). The plates were incubated for 16 hr at 37 C and 5% CO2, followed by the addition of 5 uL of ONE-GloTM luciferase reagent (Promega) into each well using FRD. After 30 min room temperature incubation, plates were read on a ViewLux plate reader (PerkinElmer).
row,SMILES,Potency
1,Oc1cc(Cl)cc(Cl)c1,inactive
2,CCCCC(CC)COC(=O)c1ccc(C(=O)OCC(CC)CCCC)c(C(=O)OCC(CC)CCCC)c1 (stereo not given),inactive
3,N#CCc1ccccc1,inactive
4,Cc1cc(-c2cc(C)c(N)c(C)c2)cc(C)c1N,inactive
5,O=C(O)c1cc(Cl)ccc1Cl,inactive
6,Clc1ccccc1,inactive
7,O=C(Cl)OCc1ccccc1,inactive
8,Nc1ccc(Cc2ccc(N)cc2)cc1,inactive
9,Nc1cc(Cl)ccc1Cl,inactive
10,ClCc1ccccc1,inactive
11,Cc1cc(C)cc(OP(=O)(Oc2cc(C)cc(C)c2)Oc2cc(C)cc(C)c2)c1,inactive
12,BrC(Br)Br,inactive
13,O=[N+]([O-])/C=C/c1ccccc1,inactive
14,O=C(O)CCl,inactive
15,c1ccc2c(c1)CCNC2,inactive
16,CC(C)OC(=O)Cc1ccccc1,inactive
17,C/C=C/C=O,inactive
18,CC1CC(=O)O1 (stereo not given),inactive
19,OCC(Cl)CCl (stereo not given),inactive
20,Cc1ccc([N+](=O)[O-])cc1,inactive

row,SMILES,Potency
1,COc1ccccc1N,inactive
2,CCOC(=O)CC(SP(=O)(OC)OC)C(=O)OCC (stereo not given),inactive
3,N#CCBr,inactive
4,CCNCC,inactive
5,CN1CSC(=S)N(C)C1,inactive
6,CC(C#N)CCC#N (stereo not given),inactive
7,O=[N+]([O-])c1c(Cl)c(Cl)c(Cl)c(Cl)c1Cl,inactive
8,CCCCCCCCCCCCCl,inactive
9,Cl/C=C/Cl,inactive
10,ClC(Cl)(Cl)C(Cl)(Cl)Cl,inactive
11,C(CCOCC1CO1)COCC1CO1 (stereo not given),inactive
12,CCCBr,inactive
13,S=C1NCCN1,inactive
14,CCN(CC)N=O,inactive
15,C1CC2OC2CC1C1CO1 (stereo not given),inactive
16,Nc1cccc(Cl)c1,inactive
17,CCCCC#N,inactive
18,c1ccc(C2CO2)cc1 (stereo not given),inactive
19,CSSC,inactive
20,ClCC(Cl)CCl,inactive
